Results reported in PubChem BioAssay (NCATS).
Inconclusive results are not listed. The source made the active and inactive calls. Calls come from the whole dose curve; as a rule, active = well fitted curve in the direction sought with a large enough effect; inconclusive = small, poorly fitted or top-dose-only effect, or another doubt; inactive = no such curve, though single readings can be large; an effect the other way counts as inactive or inconclusive.

Tests used:
[1] = qHTS of pediatric cancer cell lines to identify multiple opportunities for drug repurposing: Primary screen for U-2 OS cells (AID 1347096); note: nearly all actives have a fitted effect of over 50% in size; note: potency is the fitted concentration of half-maximal effect
Procedure, shortened: (§1)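 Cells (500-1,000/well) rested 5 h, then received compounds for 48 h; metabolically active cells were measured by CellTiter-Glo luminescence. Final concentrations spanned up to 46 µM (MIPE, 11-point) or 0.59 nM-46 µM (NPC, 8-point) in primary screens, 11-point in follow-ups.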

[2] = qHTS of pediatric cancer cell lines to identify multiple opportunities for drug repurposing: Primary screen for Saos-2 cells (AID 1347097); note: nearly all actives have a fitted effect of over 40% in size
Procedure, shortened: (§2)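 Plated cells (500-1,000 per well, growth media) were allowed to settle for 5 hours, treated with compound dilutions for 48 hours, then lysed with CellTiter-Glo for 15 min at room temperature before luminescence reading.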

[3] = qHTS of pediatric cancer cell lines to identify multiple opportunities for drug repurposing: Primary screen for SK-N-SH cells (AID 1347098); note: nearly all actives have a fitted effect of over 65% in size; note: potency is the fitted concentration of half-maximal effect
Procedure, shortened: as §1

[4] = qHTS of pediatric cancer cell lines to identify multiple opportunities for drug repurposing: Primary screen for NB1643 cells (AID 1347099); note: nearly all actives have a fitted effect of over 50% in size; note: potency is the fitted concentration of half-maximal effect
Procedure, shortened: as §2

[5] = qHTS of pediatric cancer cell lines to identify multiple opportunities for drug repurposing: Primary screen for LAN-5 cells (AID 1347100); note: potency is the fitted concentration of half-maximal effect
Procedure, shortened: as §1

[6] = qHTS of pediatric cancer cell lines to identify multiple opportunities for drug repurposing: Primary screen for BT-12 cells (AID 1347101); note: nearly all actives have a fitted effect of over 25% in size
Procedure, shortened: as §1

[7] = qHTS of pediatric cancer cell lines to identify multiple opportunities for drug repurposing: Primary screen for OHS-50 cells (AID 1347103); note: nearly all actives have a fitted effect of over 40% in size
Procedure, shortened: as §1

[8] = qHTS of pediatric cancer cell lines to identify multiple opportunities for drug repurposing: Primary screen for RD cells (AID 1347104); note: nearly all actives have a fitted effect of over 55% in size; note: potency is the fitted concentration of half-maximal effect
Procedure, shortened: as §2

[9] = qHTS of pediatric cancer cell lines to identify multiple opportunities for drug repurposing: Primary screen for MG 63 (6-TG R) cells (AID 1347105); note: nearly all actives have a fitted effect of over 50% in size; note: potency is the fitted concentration of half-maximal effect
Procedure, shortened: as §2

[10] = qHTS of pediatric cancer cell lines to identify multiple opportunities for drug repurposing: Primary screen for Rh18 cells (AID 1347102); note: nearly all actives have a fitted effect of over 65% in size
Procedure, shortened: as §1

Measured: Potency

C=CCC1([C@H](C)CCC)C(=O)NC(=O)NC1=O
not listed: [10]
inactive: all other assays above

O=C(N/N=C/c1ccc([N+](=O)[O-])o1)c1cc([N+](=O)[O-])cc([N+](=O)[O-])c1O
inactive: all assays above

C[C@H]1[C@@H]2Cc3ccc(O)cc3[C@@]1(C)CCN2C
not listed: [7]
inactive: all other assays above

CC(C)(N)Cc1ccccc1Cl
not listed: [10]
inactive: all other assays above

COc1ccc2c(c1OC)C(=O)O[C@H]2[C@@H]1c2cc3c(cc2CCN1C)OCO3
inactive: all assays above

CC[N+]1(CC)CCC(OC(=O)C(O)(c2ccccc2)c2ccccc2)C1 (centres undefined)
inactive: all assays above

CCC1(c2ccccc2)C(=O)N(COC)C(=O)N(COC)C1=O
inactive: all assays above

[N-]=[N+]=CC(=O)OC[C@H](N)C(=O)O
not listed: [3]
inactive: all other assays above

CC(=O)C1CCOC1=O (centres undefined)
inactive: all assays above

C=C(C)[C@H]1CN[C@H](C(=O)O)[C@H]1CC(=O)O
inactive: all assays above

CCC1(c2ccc(N)cc2)CCC(=O)NC1=O (centres undefined)
not listed: [3]
inactive: all other assays above

COC(=O)[C@@H](N)CCCN/C(N)=N/[N+](=O)[O-]
inactive: all assays above

Clc1cccc(SC2CCNCC2)n1
not listed: [3]
inactive: all other assays above

NNc1ccccc1
not listed: [5]
inactive: all other assays above

CC(C)N(CCC(C(N)=O)(c1ccccc1)c1ccccn1)C(C)C (centres undefined)
inactive: all assays above

CN1C(=O)NC(=O)C(C)(C2=CCCCC2)C1=O (centres undefined)
not listed: [10]
inactive: all other assays above

C[C@H](N)C(=O)c1ccccc1
not listed: [3]
inactive: all other assays above

O=P1(N(CCCl)CCCl)NCCCO1 (centres undefined)
not listed: [10]
inactive: all other assays above

CC(C)c1c(CN(C)C(C)Cc2ccccc2)n(C)n(-c2ccccc2)c1=O (centres undefined)
not listed: [6]
inactive: all other assays above

CCN[C@@H](C)Cc1ccccc1
not listed: [3]
inactive: all other assays above

C[C@](O)(CS(=O)(=O)c1ccc(F)cc1)C(=O)Nc1ccc(C#N)c(C(F)(F)F)c1
inactive: [2] | [7]
active: [1] 14.8 µM | [3] 2.41 µM | [4] 2.96 µM | [5] 2.96 µM | [8] 5.9 µM | [9] 1.18 µM

O=C1c2ccccc2C(=O)c2ccccc21
not listed: [3]
inactive: all other assays above

CN1CC[C@]23c4c5ccc(O)c4O[C@H]2[C@@H](O)CC[C@H]3[C@H]1C5
inactive: all assays above

O=C(O)CCCc1ccc(N(CCCl)CCCl)cc1
active: [5] 9.44 µM
not listed: [7]
inactive: all other assays above

CCC(CC)(CNC(=O)CCCO)c1cccc(OC)c1
inactive: all assays above

CN(C)CCc1c[nH]c2cccc(OP(=O)(O)O)c12
not listed: [10]
inactive: all other assays above

CCCCCCCCCC(=O)O[C@H]1CC[C@H]2[C@@H]3CCC4=CC(=O)CC[C@@H]4[C@H]3CC[C@]12C
not listed: [3]
inactive: all other assays above

COc1cc(CC(C)N)cc(OC)c1OC (centres undefined)
inactive: all assays above

Oc1ccc(Cl)cc1
not listed: [10]
inactive: all other assays above

Nc1ccc([As](=O)(O)O)cc1
inactive: all assays above

CCOC(=O)CC(SP(=S)(OC)OC)C(=O)OCC (centres undefined)
inactive: all assays above

CCC1(CC)C(=O)C=CNC1=O
not listed: [3]
inactive: all other assays above

NC(=O)CS(=O)C(c1ccccc1)c1ccccc1 (centres undefined)
inactive: all assays above

Clc1ccccc1N1CCNCC1
not listed: [10]
inactive: all other assays above

CCCN(CCC)C(=O)Cc1c(-c2ccc(Cl)cc2)nc2ccc(Cl)cn12
not listed: [4] | [6] | [7]
inactive: all other assays above

CN1C(=O)COc2c(C(=O)NC3CN4CCC3CC4)cc(Cl)cc21 (centres undefined)
not listed: [10]
inactive: all other assays above

Nc1ccccc1
not listed: [10]
inactive: all other assays above

O=[N+]([O-])O[C@H]1CO[C@H]2[C@@H]1OC[C@H]2O[N+](=O)[O-]
inactive: all assays above

NC1=NC(=O)C(c2ccccc2)O1 (centres undefined)
inactive: all assays above

CC(=O)NC1CCSC1=O (centres undefined)
not listed: [2] | [10]
inactive: all other assays above

COc1cc(OC)c(OC)cc1C=O
not listed: [1]
inactive: all other assays above

C[C@]12CC[C@H]3[C@@H](CCC4=CC(=O)CC[C@@H]43)[C@@H]1CC[C@@H]2OC(=O)CCc1ccco1
not listed: [2] | [7]
inactive: all other assays above

COP(=S)(OC)SCN1C(=O)c2ccccc2C1=O
inactive: [1] | [5] | [6] | [7] | [8] | [9]

O=c1c(C2CC(c3ccc(-c4ccc(Br)cc4)cc3)Cc3ccccc32)c(O)sc2ccccc12 (centres undefined)
active: [4] 10.6 µM | [5] 10.6 µM
inactive: [1] | [10]

c1ccc(CN2CCNCC2)cc1
not listed: [3] | [10]
inactive: all other assays above

CC(C)(C)NCC(O)c1cc(Cl)c(N)c(C(F)(F)F)c1 (centres undefined)
not listed: [3] | [10]
inactive: all other assays above

CN1CC[C@]23c4c5ccc(O)c4O[C@H]2[C@@H](O)C=C[C@H]3[C@H]1C5
inactive: [1] | [5] | [7] | [9]

C[C@]12CCC(=O)C=C1CC[C@@H]1[C@@H]2CC[C@@]2(C)[C@H]1CC[C@]2(C)O
inactive: [1] | [3] | [4] | [5] | [8]
